Records with an inconclusive call do not appear. Where a call stands in place of a potency, no number is given. The source made the active and inactive calls. Calls follow the shape of the dose curve; as a rule, active = well fitted inhibition curve with a large enough effect; inconclusive = small, poorly fitted or top-dose-only effect; inactive = no such curve, though single readings can be large or run the other way.
Potency is read from the fitted curve at half-maximal effect.

The test can be described thus: Counterscreen qHTS for Identification of Calcium Integrin Binding Protein 1 (CIB1) Competitor. The settings on record: series mostly up to 114 µM. In a few lines: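 Compounds (final up to 114 uM) preincubated 15 min at room temperature with 1 uM CIB1-GST in calcium-containing HEPES pH 7.4 buffer; 100 nM scrambled FITC peptide added, and fluorescence polarization (480/540) measured after another 15 min.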
Regarding `O=C(O)c1ccccc1SC1=NS(=O)(=O)c2ccccc21`, the Potency result was “inactive”.

As to `O=S(=O)(Nc1nccs1)c1ccc(Nc2nc(-c3ccccc3)cs2)cc1`, the Potency is 50.1 µM (active).

On to `Cc1ccc(S(=O)(=O)Nc2ccc(Br)cc2C(=O)Nc2nc(-c3ccccc3)cs2)cc1`, for which the Potency entry was “inactive”.

As for `N#Cc1cnc(NS(=O)(=O)c2ccc(NC(=O)Cc3ccc(F)c(Cl)c3)cc2)s1`, the Potency entry is “inactive”.

With `NC(=O)c1ncn([C@@H]2O[C@H](CO)[C@@H](O)[C@H]2O)c1O`, the Potency result is “inactive”.

For the molecule `O=[N+]([O-])c1ccc(O)c2ncccc12`, the Potency entry is “inactive”.

With `COC(=O)c1ccc(O)c2ncc(-c3ccc(C(=O)N4CCNCC4)cc3)cc12`, the Potency entry is “inactive”.

Regarding `CO[C@@]12[C@H](COC(N)=O)C3=C(C(=O)C(C)=C(N)C3=O)N1C[C@@H]1N[C@@H]12`, the Potency entry was “inactive”.

In the case of `O=[S+]([O-])(Nc1nccs1)c1ccc(NCc2cc(F)cc(Cl)c2O)cc1`, the Potency entry is “inactive”.

Turning to `O=S(=O)(Nc1nccs1)c1ccc(NCc2cc(Cl)ccc2O)cc1`, the Potency entry was “inactive”.

`O=C(O)C1=NC(C(=O)O)CC(C=CN2c3cc(O)c(OC4OC(CO)C(O)C(O)C4O)cc3CC2C(=O)O)=C1` (configuration not stated): the Potency entry is “inactive”.

As to `Cc1nc(C(=O)NCC(=O)O)c(O)c2ccc(Oc3ccccc3)cc12`, the Potency entry was “inactive”.

With `CCc1ccc(NC(=O)C(=O)NNC(=O)c2cccs2)cc1`, the Potency result was “inactive”.

For the molecule `Nc1ccc(CNc2ccc([S+](=O)([O-])Nc3nccs3)cc2)c(O)c1`, the Potency is 50.1 µM (active).

As to `C=CCNc1oc(-c2ccc(-c3ccccc3)cc2)nc1C#N`, the Potency result is “inactive”.

Consider `NC(=O)c1ccc(O)c2ncccc12`, for which the Potency entry was “inactive”.

With `O=C1CCCC2=C1C1(CCOCC1)N=C(Nc1nc3ccccc3o1)N2`, the Potency result is “inactive”.

(Values after PubChem BioAssay AID1508619 (National Center for Advancing Translational Sciences (NCATS), 2020).)
